The text below walks through data of PubChem BioAssay (NCI).

This is part of a sample that, as a whole, favours compounds with a hit. Of some 83,000 tested, about 20% had one in any assay.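 Compound tested at a single concentration for 48 hours in 96-well plates; a percent growth value below 10 was scored as active.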 A number with no mark means an inactive call. Activity calls are given as the source filed them.

Test in all cases: NCI-60 one-dose screen, 48 h (100 = growth as untreated, 0 = no growth, -100 = all killed)
What all share (details): 10 µM unless noted

The test system of assay [1] is NCI-H23 lung.
The test system of assay [2] is NCI-H322M lung.
Assay [3] relates to HOP-62 NSCLC.
The subject of assay [4] is NCI-H460 lung.
The test system of assay [5] is HOP-92 NSCLC.
For assay [6], the system named is NCI-H522 lung.
Assay [7] deals with A549/ATCC NSCLC.
The subject of assay [8] is 786-0 renal.
The test system of assay [9] is DU-145 prostate.
Assay [10] concerns K-562 leukemia.
The test system of assay [11] is MALME-3M melanoma.
Assay [12] has as its system MDA-MB-231 breast.
Assay [13] concerns RXF 393 renal.
Assay [14] has as its system SF-268 CNS.
For assay [15], the system named is SF-295 CNS.
Assay [16] relates to SF-539 CNS.
Assay [17] deals with UACC-257 melanoma.
In assay [18] the test system is M14 melanoma.
Assay [19] deals with HCT-15 colon.

Regarding `Cn1c(/C=C(\C#N)c2cccc(C(F)(F)F)c2)nc2c(N3CCOCC3)nc(Cl)nc21`, the growth in assay [1] was 16%; in [2], 63.1%; in assay [3], 34.1%; in assay [4], 26.7%; in assay [5], -77.4% (active); in [6], -56% (active). For the same compound, the growth was 33.6% in assay [7]; -74.2% (active) in assay [8]; -80.3% (active) in assay [9]; -12.2% (active) in assay [10]; -21.8% (active) in [11]; -70.1% (active) in assay [12]. Also, the growth in [13] is -92.2% (active); in assay [14] it was -50.8% (active); in [15] it was 85.1%; in assay [16], -79.9% (active); in assay [17], -64.5% (active); in [18], -77.3% (active). Besides, in assay [19], the growth is -37.3% (active).

With `COC(=O)c1c2c(c(C)[n+]([O-])c1C)C(=O)C(NCc1ccc(Br)cc1)=CC2=O`, the growth in [1] is 11%; in assay [2] it was 28.7%; in [3] it was 31.4%; in assay [4], 3.51% (active); in assay [5], 78.1%; in assay [6] it was 42.8%. For the same compound, the growth in assay [7] is 18.2%; in assay [8], 48.8%; in assay [9], 53.3%; in [10], 32%; in assay [11], -70.1% (active); in assay [12], 4.21% (active). For the same compound, the growth in assay [13] is 41.4%; in [14] it was 16.2%; in [15], 19.3%; in assay [16], 8.36% (active); in assay [17] it was -52.3% (active); in assay [18], 4.19% (active). Moreover, the growth in [19] is 7.94% (active).

`O=C(Cn1cc(COc2ncnc3c2cnn3-c2ccccc2)nn1)Nc1cccc2ccccc12`: the growth is 89% in assay [1]; 93.2% in assay [2]; 90.5% in assay [3]; 93.7% in [4]; 82.3% in [5]; 81.1% in [6]. The growth in assay [7] was 92.3%; in [8], 103%; in assay [9] it was 97.9%; in assay [10] it was 94.6%; in assay [11] it was 93.6%; in assay [12], 95%. Further, the growth was 94.8% in [13]; 92.6% in assay [14]; 99.4% in assay [15]; 90% in assay [16]; 95.9% in assay [17]; 105% in assay [18]. In addition, in assay [19], the growth is 96.9%.

On to `O=S(=O)(Nc1ncccn1)c1ccc(NC2Nc3nc4ccccc4nc3S2)cc1` (configuration not stated), for which the growth in assay [1] is 97%; in assay [2] it was 97.7%; in assay [3] it was 99.6%; in [4], 103%; in assay [5] it was 105%; in [6], 94.5%. For the same compound, the growth is 95.8% in assay [7]; 100% in assay [8]; 105% in assay [9]; 98.2% in [10]; 96.1% in [11]; 99.3% in assay [12]. For the same compound, the growth in [13] is 109%; in [14], 97.9%; in assay [15] it was 99.5%; in assay [16], 95.5%; in assay [17], 94%; in [18], 95.5%. The growth in [19] was 96.9%.

As for `COc1cc2nc(NC3CCC3)nc(NC3CCN(C(C)C)CC3)c2cc1OC`, the growth in [1] is 92.2%; in assay [2], 89.2%; in [3], 81.5%; in assay [4] it was 58.3%; in assay [5] it was 26%; in [6], 30.7%. Besides, the growth in assay [7] is 4.73% (active); in [8] it was 68%; in [9] it was 57.1%; in [10] it was 0.162% (active); in assay [11] it was -4.44% (active); in assay [12] it was -2.38% (active). The growth in [13] is -16.9% (active); in [14], 77.9%; in assay [15], 96.6%; in [16], 5.1% (active); in [17], -59.9% (active); in assay [18], -65.8% (active). For the same compound, the growth in assay [19] was 67.7%.

With `COc1ccc2sc3c(NCCCN)nc4ccccc4c3c(=O)c2c1`, the growth in assay [1] was 80.7%; in assay [2], 68.9%; in assay [3] it was 57.2%; in assay [4], -73.3% (active); in [5], 33.9%; in assay [6] it was 18.7%. The growth was -44.8% (active) in assay [7]; 42.3% in assay [8]; -6.46% (active) in assay [9]; -56.9% (active) in [10]; 94.2% in assay [11]; 25.3% in [12]. Besides, the growth in assay [13] is 49.5%; in assay [14], 57.6%; in assay [15] it was 94.5%; in assay [16], 74.1%; in assay [17], 95.7%; in [18], 18.9%. For the same compound, in assay [19], the growth is -49% (active).

As for `CCCCCCCCCCCCCCn1cc(C2=C(c3coc4ccc(OC)cc34)C(=O)NC2=O)c2ccccc21`, the growth was 96% in assay [1]; 99.7% in [2]; 103% in assay [3]; 98.5% in assay [4]; 107% in assay [5]; 90.3% in assay [6]. The growth in assay [7] is 96.6%; in assay [8], 97.6%; in assay [9], 102%; in assay [10], 121%; in assay [11], 107%; in assay [12], 111%. Also, the growth in assay [13] is 108%; in assay [14], 98.8%; in [15], 97.2%; in assay [16], 103%; in assay [17], 96.8%; in assay [18], 98.7%. Besides, the growth in assay [19] was 88.1%.

Take `COc1ccc(/C(C#N)=C/c2nc3c(N4CCOCC4)nc(Cl)nc3n2C)cc1OC`: the growth in assay [1] is 24%; in assay [2] it was 29.9%; in [3], 25.3%; in assay [4], -15.2% (active); in [5], -12.2% (active); in assay [6], -28.4% (active). Further, the growth was 21.1% in [7]; -61.5% (active) in [8]; 8.07% (active) in assay [9]; 0.867% (active) in assay [10]; 32.7% in [11]; 9.29% (active) in assay [12]. In addition, the growth in assay [13] was -67.5% (active); in assay [14], 14.5%; in assay [15] it was -6.46% (active); in [16] it was -26.5% (active); in assay [17], 16.2%; in [18], -49.1% (active). The growth in [19] is -40.8% (active).
